About 83,000 compounds went through this panel and 20% of them were active in at least one assay; those are over-represented in the sample as a whole.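 Activity criterion: percent growth below 10, measured after cells in 96-well plates were exposed to a single compound concentration for 48 hours.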 The source made the active and inactive calls.

The test system of this assay is BT-549 breast. Nature of the assay: NCI-60 one-dose screen, 48 h (100 = growth as untreated, 0 = no growth, -100 = all killed). Particulars: 10 µM.
`COc1ccc(C(=O)/C=C/c2cc(C(F)(F)F)cc(C(F)(F)F)c2)cc1S(N)(=O)=O`: the growth is -65.8% (active).
The value for `CCCn1c(O)c(N=Nc2nc(-c3cc4ccccc4oc3=O)cs2)c2cc(Br)ccc21` was 113% (inactive); that for `CC(=O)Oc1ccccc1C(=O)Oc1ccc(C(=O)/C=C/c2ccncc2)cc1` was 31% (inactive); that for `CC(=O)C1=C(C)NC(SCC(=O)Nc2ccc(S(=O)(=O)Nc3cc(C)on3)cc2)=NC1c1ccccc1` (configuration not stated) was 114% (inactive).
In the case of `COc1cc2c3c(n(CCCn4ccnc4)c(=O)c2cc1OC)-c1nc2c(cc1C3=O)OCO2` it was 29.6% (inactive).
The value for `O=S(=O)(Nc1ncccn1)c1ccc(-n2c(-c3ccc(Br)cc3)nc(-c3ccccc3)c2-c2ccccc2)cc1` was 8.3% (active); that for `COc1ccc(-c2cc(C(=O)N=Nc3c(O)[nH]c4ccc(Br)cc34)c3ccccc3n2)cc1` was 96.3% (inactive); that for `CC1(c2ccccc2)NC(=O)N(CC(=O)Nc2ccc(C(=O)/C=C/C=C/c3ccccc3)cc2)C1=O` (configuration not stated) was 38.9% (inactive).
In the case of `O=c1c2ccccc2nc(COc2ccccc2)n1/N=C/c1ccc(F)cc1`, the growth is 94.7% (inactive).
As for `COc1ccc(-c2cc(-c3cc(C(=O)c4ccccc4)n4ccc(C)cc34)nc(N)c2C#N)cc1`, the growth is 22.4% (inactive).
As for `COc1cc(C2CC(c3ccc(C)cc3)=Nc3c(N)nc(N)nc3N2)ccc1Oc1nc(Nc2ccc(F)cc2)nc(N(C)C)n1` (configuration not stated), the growth is 65.4% (inactive).
The value for `O=C(Nc1cccc(C(F)(F)F)c1)c1cncc(C#Cc2cnc3ccc(N4CCOCC4)nn23)c1` was -37.5% (active).

For the origin of these results see PubChem BioAssay (NCI).
